Design in all cases: scale not given: direction of the effect not stated beside the values
Assay [1] has as its target Protein translocase subunit SecA (Escherichia coli (strain K12)) (UniProt P10408). The assay is described as follows: Assay to Identify E. coli SecA ATPase Inhibitors. Type of assay: functional. The conditions noted are these: 30 µM.
Assay [2] concerns the target T1, Ubiquitin-activating enzyme e1, putative (Leishmania donovani (strain BPK282A1)) (UniProt E9BSI1).
T1 sequence (whole entry): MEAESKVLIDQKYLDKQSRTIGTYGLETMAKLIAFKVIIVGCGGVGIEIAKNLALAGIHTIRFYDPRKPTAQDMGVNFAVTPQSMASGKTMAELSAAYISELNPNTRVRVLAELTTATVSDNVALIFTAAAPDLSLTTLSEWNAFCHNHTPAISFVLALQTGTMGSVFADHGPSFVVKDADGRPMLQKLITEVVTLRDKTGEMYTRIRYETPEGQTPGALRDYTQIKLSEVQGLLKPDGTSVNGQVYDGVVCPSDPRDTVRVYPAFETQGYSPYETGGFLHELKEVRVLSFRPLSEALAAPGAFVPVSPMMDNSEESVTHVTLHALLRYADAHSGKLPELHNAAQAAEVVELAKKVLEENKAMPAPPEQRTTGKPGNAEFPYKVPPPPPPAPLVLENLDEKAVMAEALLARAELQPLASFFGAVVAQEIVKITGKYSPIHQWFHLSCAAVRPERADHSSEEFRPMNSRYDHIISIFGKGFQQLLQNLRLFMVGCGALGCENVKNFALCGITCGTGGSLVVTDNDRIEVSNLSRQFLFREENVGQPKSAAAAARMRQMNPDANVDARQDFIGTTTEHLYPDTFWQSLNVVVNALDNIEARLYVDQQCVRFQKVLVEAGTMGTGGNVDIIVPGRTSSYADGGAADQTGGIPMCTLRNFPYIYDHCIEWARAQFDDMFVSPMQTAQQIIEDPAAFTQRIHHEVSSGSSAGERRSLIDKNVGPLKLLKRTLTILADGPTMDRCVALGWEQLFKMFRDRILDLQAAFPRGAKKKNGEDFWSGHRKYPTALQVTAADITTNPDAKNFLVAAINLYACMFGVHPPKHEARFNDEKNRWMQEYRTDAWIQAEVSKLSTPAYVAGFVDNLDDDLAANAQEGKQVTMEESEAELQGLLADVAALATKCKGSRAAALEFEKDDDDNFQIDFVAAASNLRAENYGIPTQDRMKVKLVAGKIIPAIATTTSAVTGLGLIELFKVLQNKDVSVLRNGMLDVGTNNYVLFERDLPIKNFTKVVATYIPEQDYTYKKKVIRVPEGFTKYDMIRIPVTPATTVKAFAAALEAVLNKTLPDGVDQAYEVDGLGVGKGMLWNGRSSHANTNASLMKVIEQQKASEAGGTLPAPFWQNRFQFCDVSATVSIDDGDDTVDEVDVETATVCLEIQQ
The assay is described as follows: Leishmania donovani Ubiquitin Activating Enzyme (LdE1). Type of assay: functional. The note with it: 30 µM.

Assay [3] concerns the target AMP-activated protein kinase, AMPK (Homo sapiens) (UniProt P54646+O43741+P54619+Q9UGJ0+Q9Y478+Q13131+Q9UGI9). The assay is described as follows: AMP-dependent Kinase enzyme assay. An in vitro enzyme assay that detects ADP turnover that is directly proportional to AMPK activity. This uses naive AMPK that is activated during the assay with MK-8722. Type of assay: functional. The note with it: 30 µM.

Assay [4] concerns the target Sialic acid-binding Ig-like lectin 9 (Homo sapiens) (UniProt Q9Y336). The assay is described as follows: Hs-Siglec9 ALPHAscreen SOP 20170721. The conditions noted are these: 10 µM. On the technique in general: In Alpha technology, singlet oxygen from a donor bead excites a nearby acceptor bead.
For a further assay, the system named is Trypanosoma cruzi. Put plainly: Trypanosoma cruzi phosphomannomutase and mannose-1-phosphate guanylyltransferase assay. The conditions noted are these: 10 µM. The assay is classed as functional.
Assay [5] addresses T2, Arginase-2, mitochondrial (Homo sapiens) (UniProt P78540).
T2 sequence (whole entry): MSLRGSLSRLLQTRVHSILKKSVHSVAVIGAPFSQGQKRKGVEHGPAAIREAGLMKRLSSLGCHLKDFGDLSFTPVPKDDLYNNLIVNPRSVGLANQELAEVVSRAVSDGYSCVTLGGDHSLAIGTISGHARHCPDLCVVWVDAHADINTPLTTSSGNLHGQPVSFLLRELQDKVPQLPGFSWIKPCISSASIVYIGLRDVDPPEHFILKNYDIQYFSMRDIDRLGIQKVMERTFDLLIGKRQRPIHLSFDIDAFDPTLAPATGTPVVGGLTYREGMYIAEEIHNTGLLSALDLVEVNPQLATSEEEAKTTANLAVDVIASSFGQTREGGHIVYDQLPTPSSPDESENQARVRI
Put plainly: in vitro enzyme assay to detect the production of urea directly proportional to the activity of Arginase II. Also: in the data most compounds retested in dose-response had high values. The assay is classed as functional. The note with it: 33.3 µM.

Assay [6] concerns the target T3, Proteasome subunit beta (Trypanosoma cruzi) (UniProt O96673).
T3 sequence (whole entry): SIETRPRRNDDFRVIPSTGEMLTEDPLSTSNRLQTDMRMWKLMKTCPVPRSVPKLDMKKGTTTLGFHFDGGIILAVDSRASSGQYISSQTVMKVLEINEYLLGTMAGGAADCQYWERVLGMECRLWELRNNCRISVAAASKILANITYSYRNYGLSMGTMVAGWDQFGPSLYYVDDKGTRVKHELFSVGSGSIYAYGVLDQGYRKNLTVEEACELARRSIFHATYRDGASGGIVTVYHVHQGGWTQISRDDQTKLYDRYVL
The assay is described as follows: Trypanosoma cruzi proteasome chymotrypsin-like activity (TcProtChymo) assay. Also: in the data most compounds retested in dose-response had high values. The conditions noted are these: 9.37 µM. The assay is classed as functional.

A further assay is filed under the species Homo sapiens. Put plainly: To identify inhibition of the IFN signalling (Jak-Stat) pathway via expression of an eGFP reporter gene under the control of an IFN-stimulated response element (ISRE) containing MxA promoter. The assay is classed as functional. The conditions noted are these: 30 µM. A general note: Reporter assays use an easily measured gene product as a stand-in for the process of interest.

In assay [7] the target is T4, Tyrosyl-tRNA synthetase, putative (Trypanosoma cruzi (strain CL Brener)) (UniProt Q4DSP6).
T4 sequence (whole entry): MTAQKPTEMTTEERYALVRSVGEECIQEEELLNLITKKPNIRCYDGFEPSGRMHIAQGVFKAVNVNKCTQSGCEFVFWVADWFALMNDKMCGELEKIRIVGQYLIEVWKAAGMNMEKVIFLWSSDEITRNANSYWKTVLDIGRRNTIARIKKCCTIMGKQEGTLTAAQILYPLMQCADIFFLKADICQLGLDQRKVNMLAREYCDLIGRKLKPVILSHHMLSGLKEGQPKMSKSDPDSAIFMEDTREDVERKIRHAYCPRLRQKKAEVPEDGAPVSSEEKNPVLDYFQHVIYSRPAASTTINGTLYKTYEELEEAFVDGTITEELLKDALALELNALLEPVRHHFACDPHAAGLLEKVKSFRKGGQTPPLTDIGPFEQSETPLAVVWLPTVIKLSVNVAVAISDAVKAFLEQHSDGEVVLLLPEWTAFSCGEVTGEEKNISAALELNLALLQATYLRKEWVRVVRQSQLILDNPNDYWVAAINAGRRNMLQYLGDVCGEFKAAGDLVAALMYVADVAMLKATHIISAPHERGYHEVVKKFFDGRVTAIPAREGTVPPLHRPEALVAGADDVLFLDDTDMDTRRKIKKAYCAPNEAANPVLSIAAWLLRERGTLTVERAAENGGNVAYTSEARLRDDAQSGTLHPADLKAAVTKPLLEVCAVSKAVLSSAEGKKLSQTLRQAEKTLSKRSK
The assay is described as follows: Trypanosoma cruzi tyrosyl tRNA synthetase (TcYRS) _High Tyrosine SOP. Also: in the data most compounds retested in dose-response had high values. Type of assay: functional. The note with it: 30 µM.

The target of assay [8] is T4, Tyrosyl-tRNA synthetase, putative (Trypanosoma cruzi (strain CL Brener)). The assay is described as follows: Trypanosoma cruzi tyrosyl tRNA synthetase (TcYRS) SOP. Type of assay: functional. The conditions noted are these: 30 µM.
The target of assay [9] is Chromo domain-containing protein 1 (Saccharomyces cerevisiae (strain ATCC 204508 / S288c) (Baker's yeast)) (UniProt P32657). The assay is described as follows: ScCHD-1 Enzyme Inhibition Assay. Also: in the data most compounds retested in dose-response had high values. The note with it: 30 µM. The assay is classed as functional.

Structures are written as SMILES. For some of these results: Results with a measured potency or affinity are listed apart.

Sialic acid-binding Ig-like lectin 9 (Homo sapiens), sequence (Q9Y336 whole entry): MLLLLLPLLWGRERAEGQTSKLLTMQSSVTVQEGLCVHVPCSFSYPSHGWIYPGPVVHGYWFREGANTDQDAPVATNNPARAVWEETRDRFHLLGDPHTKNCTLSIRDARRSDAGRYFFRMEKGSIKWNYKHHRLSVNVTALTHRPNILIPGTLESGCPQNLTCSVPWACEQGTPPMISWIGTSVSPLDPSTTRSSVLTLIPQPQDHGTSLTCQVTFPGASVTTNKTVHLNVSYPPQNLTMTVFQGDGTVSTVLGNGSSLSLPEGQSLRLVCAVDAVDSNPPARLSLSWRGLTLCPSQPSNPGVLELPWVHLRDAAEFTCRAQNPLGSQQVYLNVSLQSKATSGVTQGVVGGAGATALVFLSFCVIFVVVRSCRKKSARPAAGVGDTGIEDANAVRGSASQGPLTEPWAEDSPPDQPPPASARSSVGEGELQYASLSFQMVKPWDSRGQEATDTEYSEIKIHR
Chromo domain-containing protein 1 (Saccharomyces cerevisiae (strain ATCC 204508 / S288c) (Baker's yeast)), sequence (P32657 whole entry, the tested form may be a part): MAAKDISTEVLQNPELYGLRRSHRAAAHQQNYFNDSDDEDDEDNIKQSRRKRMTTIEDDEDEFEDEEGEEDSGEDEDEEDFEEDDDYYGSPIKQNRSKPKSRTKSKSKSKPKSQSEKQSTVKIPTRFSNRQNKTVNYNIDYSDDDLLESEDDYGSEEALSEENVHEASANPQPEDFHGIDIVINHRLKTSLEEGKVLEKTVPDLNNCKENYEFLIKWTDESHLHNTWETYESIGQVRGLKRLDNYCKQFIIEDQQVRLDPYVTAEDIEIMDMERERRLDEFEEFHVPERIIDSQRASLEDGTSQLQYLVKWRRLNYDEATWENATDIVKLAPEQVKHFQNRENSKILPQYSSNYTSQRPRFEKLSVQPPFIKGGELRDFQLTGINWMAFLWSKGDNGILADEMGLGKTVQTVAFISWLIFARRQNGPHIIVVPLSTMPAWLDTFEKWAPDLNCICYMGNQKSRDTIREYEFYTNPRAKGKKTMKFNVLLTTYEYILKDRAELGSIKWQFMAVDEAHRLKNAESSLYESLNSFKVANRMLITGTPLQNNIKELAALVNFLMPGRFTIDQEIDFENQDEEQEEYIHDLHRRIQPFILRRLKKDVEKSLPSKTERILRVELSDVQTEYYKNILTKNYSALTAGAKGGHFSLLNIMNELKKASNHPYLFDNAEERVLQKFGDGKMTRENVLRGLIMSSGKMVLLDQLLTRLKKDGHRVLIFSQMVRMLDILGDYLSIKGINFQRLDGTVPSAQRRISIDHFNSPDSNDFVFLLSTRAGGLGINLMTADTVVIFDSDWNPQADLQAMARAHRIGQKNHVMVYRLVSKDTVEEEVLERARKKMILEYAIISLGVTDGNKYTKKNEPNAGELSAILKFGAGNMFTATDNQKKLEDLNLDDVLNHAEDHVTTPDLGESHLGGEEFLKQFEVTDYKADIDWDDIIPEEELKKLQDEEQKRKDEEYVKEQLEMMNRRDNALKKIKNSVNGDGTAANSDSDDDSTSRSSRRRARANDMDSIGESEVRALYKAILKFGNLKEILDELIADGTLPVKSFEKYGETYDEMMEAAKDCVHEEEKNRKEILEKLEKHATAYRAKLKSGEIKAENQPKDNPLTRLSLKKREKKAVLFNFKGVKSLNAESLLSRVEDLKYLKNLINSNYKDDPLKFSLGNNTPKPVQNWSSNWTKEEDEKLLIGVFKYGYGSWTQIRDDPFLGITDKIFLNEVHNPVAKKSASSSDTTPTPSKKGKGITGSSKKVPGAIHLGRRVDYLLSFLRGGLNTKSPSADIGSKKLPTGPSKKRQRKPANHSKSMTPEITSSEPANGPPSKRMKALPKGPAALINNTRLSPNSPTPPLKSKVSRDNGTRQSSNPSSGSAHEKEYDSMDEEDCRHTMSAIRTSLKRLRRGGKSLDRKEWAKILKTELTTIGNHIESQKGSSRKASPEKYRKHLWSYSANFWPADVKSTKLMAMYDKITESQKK
Protein translocase subunit SecA (Escherichia coli (strain K12)), sequence (P10408 whole entry): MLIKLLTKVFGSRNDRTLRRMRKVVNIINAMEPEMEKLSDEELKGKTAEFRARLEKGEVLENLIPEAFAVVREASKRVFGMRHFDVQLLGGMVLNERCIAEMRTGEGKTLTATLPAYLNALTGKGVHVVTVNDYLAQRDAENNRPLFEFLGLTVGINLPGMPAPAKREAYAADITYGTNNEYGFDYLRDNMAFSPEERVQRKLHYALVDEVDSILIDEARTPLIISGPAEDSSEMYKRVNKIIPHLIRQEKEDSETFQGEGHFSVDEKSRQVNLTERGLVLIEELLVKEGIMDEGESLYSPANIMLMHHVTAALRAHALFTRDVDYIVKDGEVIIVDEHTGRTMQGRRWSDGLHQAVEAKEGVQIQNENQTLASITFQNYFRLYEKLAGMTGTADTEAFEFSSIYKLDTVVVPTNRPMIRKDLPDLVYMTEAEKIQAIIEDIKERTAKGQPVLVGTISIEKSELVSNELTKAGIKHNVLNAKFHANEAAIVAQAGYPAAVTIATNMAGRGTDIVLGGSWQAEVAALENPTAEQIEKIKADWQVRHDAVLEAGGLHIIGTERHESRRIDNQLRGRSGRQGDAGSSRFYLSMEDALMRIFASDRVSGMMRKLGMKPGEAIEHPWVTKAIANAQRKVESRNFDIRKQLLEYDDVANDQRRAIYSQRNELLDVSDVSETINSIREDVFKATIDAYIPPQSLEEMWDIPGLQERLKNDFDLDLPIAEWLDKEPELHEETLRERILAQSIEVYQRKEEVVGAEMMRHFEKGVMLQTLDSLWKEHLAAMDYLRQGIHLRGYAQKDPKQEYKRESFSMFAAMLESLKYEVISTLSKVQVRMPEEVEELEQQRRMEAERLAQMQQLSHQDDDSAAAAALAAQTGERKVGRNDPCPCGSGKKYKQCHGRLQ

`c1cnc2c(c1)cc([C@H]1CCCO1)n2CCN1CCCCC1`: the Percent Effect in assay [1] was 4.1%; in assay [2], 9.46%; in assay [3], 12%; in assay [4], -7.44%; in the assay with Trypanosoma cruzi, -7.91%; in assay [5], -0.232%. Moreover, the Percent Effect in assay [6] is 9.52%; in the assay listed under Homo sapiens it was 7.5%; in assay [7], 2.15%; in [8] it was 3.9%; in [9] it was -12.4%.
Turning to `CCc1n[nH]c(C2CN(C(=O)Cn3ccccc3=O)CCO2)n1` (stereo not drawn), the Percent Effect in assay [1] is 0.155%; in assay [2], 16.5%; in [3], -10.9%; in assay [4] it was -3.88%; in the assay with Trypanosoma cruzi, 0.718%; in assay [5] it was 6.67%. Also, the Percent Effect in [6] is 17.1%; in the assay filed under Homo sapiens it was 2.18%; in assay [7], 3.12%; in assay [8] it was 12.7%; in assay [9], -24.2%.
As to `CCCS(=O)(=O)NCc1cccnc1OCC`, the Percent Effect was 0.771% in assay [1]; 2.6% in [2]; -1.14% in [3]; 3.55% in [4]; 1.28% with Trypanosoma cruzi; -5.52% in assay [5]. Moreover, the Percent Effect in [6] is 6.32%; in the assay listed under Homo sapiens it was 13.3%; in [7], 1.07%; in assay [8], -1.24%; in [9] it was -7.12%.
Consider `CCN1CCC(CNC(=O)NCc2cc(-c3ccc(C)cc3)no2)C1` (stereo not drawn), for which the Percent Effect is 0.151% in assay [1]; 0% in assay [2]; -6.65% in assay [3]; 3.46% in [4]; 3.44% with Trypanosoma cruzi; -3.14% in assay [5]. Further, the Percent Effect was 12.2% in assay [6]; 5.69% in the assay listed under Homo sapiens; 10.9% in assay [7]; 25.6% in [8]; -5.52% in assay [9].
Turning to `Cc1nc(CN2C[C@@H]3CN(C(=O)c4ccnnc4)C[C@@H]3C2=O)cs1`, the Percent Effect in assay [1] is -4.78%; in assay [2] it was 5.41%; in [3] it was 6.23%; in [4], 4.54%; with Trypanosoma cruzi it was -0.684%; in assay [5] it was 2.23%. Besides, the Percent Effect in assay [6] was 11.6%; in the assay filed under Homo sapiens, -22.8%; in assay [7], 3.24%; in [8] it was 7.69%; in [9] it was 4.63%.
With `COc1cccc2cc(CNC(=O)N3CCCC(O)C3)oc12` (stereo not drawn), the Percent Effect in assay [1] was -6.3%; in assay [2], -2.53%; in [3] it was -3.54%; in assay [4], 1.57%; in the assay on Trypanosoma cruzi it was 8.59%; in [5] it was -3.8%. Also, the Percent Effect in assay [6] was 1.39%; in the assay listed under Homo sapiens, 6.63%; in assay [7], 3.45%; in assay [8], 8.86%; in [9], -5.74%.
Turning to `COc1cc(CNC(=O)Nc2cc(C(F)(F)F)c[nH]c2=O)ccn1`, the Percent Effect in [1] was -3.54%; in assay [2] it was 13.2%; in assay [3], 2.48%; in [4] it was 10.4%; in the assay on Trypanosoma cruzi it was 1.13%; in assay [5], -3.06%. The Percent Effect was 12.7% in assay [6]; 7.49% in the assay filed under Homo sapiens; 0.49% in [7]; 12.2% in [8]; -11.3% in assay [9].
For the compound `COc1c(CNC2CCN(c3ncccn3)CC2)c(C(C)C)nn1C`, the Percent Effect was -4.79% in [1]; 10.5% in assay [2]; 4.83% in assay [3]; -4.46% in assay [4]; -6.26% in the assay on Trypanosoma cruzi; 7.55% in assay [5]. For the same compound, the Percent Effect was 2.79% in assay [6]; -4.77% in the assay filed under Homo sapiens; 6.4% in assay [7]; 16.1% in assay [8]; -4.31% in assay [9].

(Values after ChEMBL document CHEMBL3988442, “University of Dundee, Small-Polar-MMV Screening Library” (2021).)
